Source: PubChem BioAssay (National Center for Advancing Translational Sciences (NCATS))
HT1080-NT tox – kills 2HG-producing HT-1080-NT fibrosarcoma cells. Potency, µM (series often up to 46.1 µM), for the others: at the highest dose activity, negative = less viability, most hits filed as cytotoxic. HT-1080-NT fibrosarcoma viability, CellTiter-Glo ATP luminescence, 48 h. hit rate 1.6% among 360,000;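 note: NT is the 2HG producing partner of a matched IDH1 knockdown line; potency is the fitted concentration of half-maximal effect; 0% = DMSO-treated cells and -100% = media-only wells without cells; nearly all actives have a fitted effect of over 55% in size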
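Fibrosarcoma NT cells, 750 per well in 5% FBS RPMI, were exposed to compound for 48 hours. Viability: CellTiter-Glo luminescence.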
HT1080 IDH1KD tx – kills HT-1080 cells with IDH1 knockdown; HT-1080 IDH1 knockdown viability, ATP luminescence, 48 h; Potency, µM (series often up to 46.1 µM), without a hit: at the top dose activity, negative = toxicity, hits mostly cytotoxic; hit rate 2% among 360,000; AID 686971;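 note: potency is the fitted concentration of half-maximal effect; 0% = DMSO wells and -100% = cell-free medium wells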
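Cytotoxicity counter-line: IDH1KD HT-1080, 48 h, CellTiter-Glo. Curves classed by r2, magnitude and activity.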
TDP1 cell noCPT – qHTS for Inhibitors of human tyrosyl-DNA phosphodiesterase 1 (TDP1): qHTS in cells in absence of CPT | hit rate 15% among 420,000 | DT40 Tdp1-/- hTDP1 cells, no CPT, ATP luminescence, 48 h | Potency, µM (titrated, usually from 46.2 µM), for inactives: at the top dose activity change, negative = growth inhibition, actives largely listed as inhibitors; note: potency is the fitted concentration of half-maximal effect; nearly all actives have a fitted effect of over 55% in size
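Growth kinetics read by CellTiter-Glo luminescence after ≥48 hr at 37 °C. Cells: DT40 Tdp1-/- stably carrying human TDP1, 400 per well, compound exposure in the absence of CPT (DMSO vehicle).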
uPA generation – cell surface uPA generation inhibition; cell surface uPA generation assay, qHTS; Potency, µM (highest dose often 38.3 µM), without a hit: top-dose activity change, negative = inhibition, most hits filed as inhibitors; hit rate 0.31% among 330,000; AID 540303; active = well fitted inhibition curve with a large enough effect; inconclusive = small, poorly fitted or top-dose-only effect; inactive = no such curve, though single readings can be large or run the other way; tested in mouse RAW 264.7 cells; note: potency is the fitted concentration of half-maximal effect; nearly all actives have a fitted effect of over 55% in size
TDP1 cell CPT – DT40-hTDP1 cell growth loss with CPT; chicken DT40 Tdp1-/-;hTDP1 cells + 20 nM CPT, ATP luminescence, 48 h; AID 686979; Potency, µM (highest dose often 46.2 µM), for inactives: top-dose activity change, negative = growth inhibition, most hits filed as inhibitors; hit rate 12% among 420,000; note: potency is the fitted concentration of half-maximal effect; nearly all actives have a fitted effect of over 55% in size
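Chicken DT40 Tdp1-/- cells complemented with human TDP1, 400 cells/well, exposed to compounds plus 20 nM camptothecin for at least 48 h at 37 C; viability read as ATP content by CellTiter-Glo luminescence.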
IL-1B inflam inh – inflammasome signaling inhibition, IL-1 beta readout. THP-1 LPS/ATP IL-1B secretion, AlphaLISA, 16 h; hits give low values. activity change, % at 57.5 µM. hit rate 4.7% among 360,000. AID 743279; in the data active = activity change below about -50%; inconclusive = mostly about -30% to -49%
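THP-1 cells pretreated 1 hr with compounds (up to 57.5 uM final), then stimulated with LPS (250 ng/mL final) plus ATP (1.25 mM final); secreted IL-1B measured by AlphaLISA after 16 hr, decreased signal indicating inhibition.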
Numbers without * were called inactive; i = inactive; ? = inconclusive; nt = no result given; [ ] = remark or other dose. Compounds with a hit are over-represented: about 19% of the library has one in this group of screens. Unless noted, calls come from the whole dose curve; as a rule, active = well fitted curve in the direction sought with a large enough effect; inconclusive = small, poorly fitted or top-dose-only effect, or another doubt; inactive = no such curve, though single readings can be large; an effect the other way counts as inactive or inconclusive. Unless noted, % is set by controls: 0 for no effect and ±100 for the full control effect.

SMILES	HT1080-NT tox	HT1080 IDH1KD tx	TDP1 cell noCPT	uPA generation	TDP1 cell CPT	IL-1B inflam inh
COC(=O)Cn1c2c(c3cc(C)ccc31)CCCC2	8%	7%	-12%	-4%	-9%	-1
Cc1cccc(C)c1NC(=O)CNC(=O)C1CC(=O)N(Cc2ccccc2)C1 (configuration not stated)	5%	15%	-11%	2%	-4%	-3
O=C(NN=C1c2ccccc2-c2ccccc21)c1ccccc1	-29%	-4%	?	-16%	?	-12
CC(=O)c1cc2c(cc1NS(=O)(=O)c1ccccc1)OCO2	?	2%	-10%	1%	-14%	-2
CCOC(=O)COc1cccc2c(=O)n(CC(=O)N3CCC(C)CC3)ccc12	7%	-2%	?	?	1%	-19
CCc1cc(Cl)c(OC)c(C(=O)NC[C@@H]2CCCN2CC)c1O	?	?	26µM*	?	?	-7
Cc1ccc(C2(CCN)CCOC(C(C)C)C2)cc1 (configuration not stated)	2%	-2%	?	5%	23µM*	-3
COC(=O)c1cc(NS(=O)(=O)c2ccc(NC(C)=O)cc2)ccc1Cl	-24%	-9%	?	-4%	?	-74*
COc1cccc(CN(C)C(=O)c2ccc(NC(=O)CC3SC(N4CCCCC4)=NC3=O)cc2)c1OC (configuration not stated)	2%	3%	-4%	-7%	-9%	-1
COc1cc(OC)cc(-c2c(C#Cc3ccsc3)c3cc(-c4cnc(OC)nc4)ccc3n2C)c1	4%	12%	?	4%	16µM*	-18
CC(=O)c1cccc(NC(=O)C2CCCN2S(=O)(=O)c2cccc3cccnc23)c1 (configuration not stated)	-9%	0%	-28%	1%	?	0
Cc1ccc(C)n1-n1c(C)nc2sc(-c3ccccc3)cc2c1=O	-20%	-23%	15µM*	-5%	18µM*	-26
Cc1oc(-c2ccc(C(=O)Nc3cccc(C(F)(F)F)c3)cc2)nc1CSc1ccccc1	nt	nt	16µM*	nt	23µM*	nt
Cc1sc2nc(COC(=O)c3c(F)cccc3F)[nH]c(=O)c2c1C	7%	3%	?	0%	-8%	7
O=C1C(Cl)=C(NCCc2ccccc2)C(=O)c2ccccc21	9.2µM*	?	1.5µM*	-9%	0.82µM*	?
CN(N=Nc1nc[nH]c1C(=O)NN)C1CCCCC1	15%	15%	-2%	4%	-16%	0
COc1ccc(CCCc2nnc(SCC(=O)Nc3ccc(Cl)cc3)o2)cc1	nt	nt	-25%	nt	-14%	nt
CN(C)c1nc(SCc2ccc(Cl)cc2)nc2c1CCCC2	-9%	-8%	?	11%	?	-3
Cc1c(C(=O)NC2CCCCC2)sc2ncnc(NCCN(C)C)c12	nt	nt	-2%	nt	-1%	nt
CC1CCCN(c2ncnc3c2nc2n3CCCCC2)C1 (configuration not stated)	nt	nt	?	nt	-24%	nt
Cc1ccn2cc(-c3ccc(NC(=O)c4ccco4)cc3)nc2c1	4%	-3%	?	-5%	?	-92*
CCOP(=O)(OCC)C(NC(=O)Nc1ccc(Cl)cc1)c1ccccc1 (configuration not stated)	5%	1%	-29%	1%	-6%	6
C[C@@H]1CN([C@H](C)CO)C(=O)CCCn2cc(nn2)CO[C@H]1CN(C)C(=O)c1ccccc1	13%	25%	13%	nt	1%	-3
CCOC(=O)c1nn(-c2ccc(Br)cc2)cc1C(=O)c1cccc2ccccc12	5%	?	16µM*	nt	8.2µM*	-2
Cc1ccc(-c2cn3c(n2)sc2cc(C(=O)NC(C)C45CC6CC(CC(C6)C4)C5)ccc23)cc1 (configuration not stated)	nt	nt	-21%	nt	-15%	nt
SMILES	HT1080-NT tox	HT1080 IDH1KD tx	TDP1 cell noCPT	uPA generation	TDP1 cell CPT	IL-1B inflam inh
Cc1cc(OCC(O)CNC(C)c2ccccc2)ccc1C(C)C (configuration not stated)	23µM*	18µM*	23µM*	5%	23µM*	-91*
CCCCCC(=O)N1CC2(CC)CN(C(=O)CCCCC)CC(CC)(C1)C2=O	-5%	-8%	?	1%	16µM*	3
NC(=S)NN=C1c2ccccc2-c2ccccc21	-8%	-7%	2.9µM*	14%	5.2µM*	-15
Cc1ccc(C(=O)N2NC(c3ccc(F)cc3)C3C(=O)N(c4ccc(C)c(C)c4)C(=O)C32)cc1 (configuration not stated)	0%	-2%	-17%	-5%	-21%	3
Nc1ccc(/C=C/c2nc3ccccc3s2)cc1	nt	nt	13µM*	nt	11µM*	nt
Cc1cccc(NC(NC(=O)Cc2ccccc2)C(Cl)(Cl)Cl)c1 (configuration not stated)	2%	1%	21µM*	-8%	18µM*	-8
CCCCc1c(-c2ccccc2OC)ncn1Cc1ccc(Cl)cc1	?	18µM*	12µM*	nt	13µM*	?
COC(=O)c1ccc2nc(-c3cccc(Br)c3)c(Cc3ccsc3)n2c1	-11%	-24%	?	nt	?	90
COc1ccc(C)cc1NC(=O)CN1C(=O)COc2ccc(S(=O)(=O)N3CCOCC3)cc21	3%	0%	?	-15%	-13%	-4
COc1ccc(-n2c(-c3ccccc3)cc3c2CCCC3=O)cc1	-12%	-10%	?	-13%	-28%	26
Cc1ccc(NC(=O)CN(C)C(=O)C2CSC3(C)CCC(=O)N23)cc1 (configuration not stated)	-3%	-6%	-11%	nt	2%	-3
CCN1CCN(c2nc3ccccc3nc2C(C#N)C(=O)OC2CCCCC2)CC1 (configuration not stated)	-5%	-7%	23µM*	-9%	23µM*	-23
Cc1nonc1OCCN1CCN(c2ccc([N+](=O)[O-])cc2)CC1	-13%	-4%	?	-1%	?	-5
CCc1ccc(CNC(=O)CN2C(=O)CCn3nc(-c4cn(C)c5ccccc45)cc32)cc1	nt	nt	-21%	nt	16µM*	nt
CC(=O)/C(C#N)=C1\NC(=O)C(Cc2ccccc2)S1 (configuration not stated)	-6%	?	?	-5%	?	-1
CCN1C(=O)[C@H]2[C@H]3CN=C(SCc4ccc(Cl)cc4)N3[C@@](Cc3ccccc3)(C(=O)OC)[C@H]2C1=O	?	?	12µM*	-10%	?	-18
CN(C)C1=NCCN1CCC1CCCC1	0%	-1%	?	-6%	?	8
O=[N+]([O-])c1ccc(NN=Cc2ccc(O)cc2)nc1	1%	-4%	-9%	-7%	5%	-3
COc1cc(C(=O)NCC(=O)OCCN2C(=O)c3ccccc3C2=O)cc(OC)c1OC	-8%	-2%	5%	-13%	-12%	14
